Screening data (PubChem BioAssay)
Sampled rows, rich in hits. Any-hit rate of the full collection: about 9.3%.
VACV mCherry inh = inhibitors of vaccinia virus infection (mCherry reporter signal). Vaccinia virus mCherry reporter infection, fluorescence. Potency, µM (series often up to 36.5 µM), for inactives: at the highest dose activity change, negative = inhibition, usual class: inhibitors. 0.63% of 310,000 active; calls by dose curve; tested in A549 cells; also: potency is read from the fitted curve at half-maximal effect; nearly all actives have a fitted effect of over 35% in size
HCV inh = blocks hepatitis C virus; Huh7.5.1 HCVcc-Cre infection, luciferase reporter, 44 h; Potency, µM (top dose mostly 41.8 µM), inactives show top-dose activity change, negative = inhibition, hits mostly inhibitors; 3.4% of 340,000 active; also: potency is read from the fitted curve at half-maximal effect
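HCVcc-Cre virus at an moi near 0.5 was added right after compound to cells cultured 4 h from seeding (1,000 cells/well). Luciferase activity was determined 44 h later, 15 min after substrate addition at RT.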
VACV Venus inh = vaccinia inhibition (Venus reporter); Vaccinia virus Venus reporter expression, fluorescence; Potency, µM (titrated, usually from 36.5 µM), for the others: at the highest dose activity change, negative = inhibition, actives largely listed as inhibitors; 0.46% of 330,000 active; calls by dose curve; tested in A549 cells; also: potency is read from the fitted curve at half-maximal effect; nearly all actives have a fitted effect of over 30% in size
Sm TGR inh = blocks Schistosoma mansoni thioredoxin glutathione reductase | Q962Y6 | purified TGR, DTNB reduction, TNB absorbance 405 nm | Potency, µM (highest dose often 114 µM), for inactives: at the highest dose activity change, negative = inhibition, hits mostly inhibitors | 3% of 360,000 active | AID 485364; also: potency is read from the fitted curve at half-maximal effect; nearly all actives have a fitted effect of over 60% in size
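TGR 20 nM + NADPH 100 uM (dispensed conc.), cpd preinc 15 min RT; start with NADPH (500 uM addition) then DTNB (15 mM addition). Kinetic TNB absorbance, 405 nm filter. Four-parameter Hill fit across titration.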
FMDV antiviral = blocks foot and mouth disease virus | Potency, µM (doses to about 57.9 µM), for inactives: top-dose activity change, negative = inhibition, most hits filed as inhibitors | FMDV antiviral cell-based qHTS | 1.2% of 410,000 active | AID 1159524; calls by dose curve; tested in HEK293T cells; also: read-out not given here; potency is read from the fitted curve at half-maximal effect; nearly all actives have a fitted effect of over 45% in size
HCMV antiviral = inhibitors of human cytomegalovirus | HFF cells, HCMV-luciferase reporter, 72 h; active compounds read low | activity change, negative = inhibition, % at 57.5 µM | 4.5% of 410,000 active | AID 1259415; in the data active = activity change below about -60%; inconclusive = no clear call, values can overlap the other calls; inactive = above about -39%
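Inhibition of viral replication was scored as loss of reporter luminescence in HFFs infected with HCMV-luciferase (MOI 1 PFU/cell) for 72 h; compounds tested at 2 doses, normalized to buffer and Salinomycin controls.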
* marks the source's active call; other numbers are inactive results; i = inactive; ? = inconclusive; . = not tested or not shown; [ ] = another dose, or the depositor's remark. Unless noted, calls follow the shape of the dose curve; as a rule, active = well fitted curve in the direction sought with a large enough effect; inconclusive = small, poorly fitted or top-dose-only effect, or another doubt; inactive = no such curve, though single readings can be large; an effect the other way counts as inactive or inconclusive. % is scaled to controls: 0 for no effect and ±100 for the full control effect.

SMILES	VACV mCherry inh	HCV inh	VACV Venus inh	Sm TGR inh	FMDV antiviral	HCMV antiviral
C(/C=C/c1ccccc1)=N/N1CCN(c2ccccc2)CC1	.	15%	.	8%	51%	-101*
O=C(Nc1ccc(Cl)cc1)c1cc(S(=O)(=O)NC2CCCCCC2)ccc1F	?	.	?	16%	1%	-67*
Cc1cnc(N)c2c(=O)oc3ccccc3c12	-14%	6.3µM*	-5%	4%	2%	67
O=C(NNc1c(F)c(F)cc(F)c1F)c1ccco1	.	-4%	.	.	-15%	-16
Cc1[nH]n(-c2ccc(Cl)cc2)c(=O)c1/C=N/c1nnc(-c2ccccc2)s1	i	-2%	-8%	-1%	-20%	9
CN(C)c1ccc(N=Nc2ccccc2C(=O)OCC(=O)NCC2CCCCC2)cc1	-10%	10%	-29%	-16%	-12%	-61*
CCc1ccc(CNC(=O)c2cc3c(=O)n(Cc4cccs4)ccc3nc2C)cc1	-12%	.	-14%	0%	-11%	-16
Cc1cccc2cc(CN(CC3CCCO3)C(=O)c3ccco3)c(=O)[nH]c12 (centres undefined)	-6%	14%	-10%	35µM*	-8%	-9
O=S(=O)(c1ccc(Cl)cc1)N1CCN(c2ncnc3sccc23)CC1	-18%	?	-28%	.	14µM*	-69*
CCCC(=O)Nc1c2c(nn1-c1cccc(Cl)c1)CS(=O)(=O)C2	.	15%	.	-26%	0%	11
CC1(C)SC(=S)N(/N=C/c2ccccc2O)C1N(O)C(=O)Nc1ccccc1 (centres undefined)	i	11µM*	-21%	-2%	57%	?
Cn1c(=O)c2c(nc(-c3ccc(N(CCCl)CCCl)cc3)n2C)n(C)c1=O	?	?	-22%	.	32µM*	-30
C[C@]12CC[C@@H]3c4cc(O)c(O)cc4CC[C@H]3[C@@H]1CC[C@@H]2O	-9%	13µM*	-25%	?	-4%	-14
COc1ccc(OCC(=O)N/N=C(\C)c2ccc(-n3ccnc3)cc2)cc1	-17%	26%	-3%	-6%	-8%	6
CN(C)c1nc(OCCNC(=O)COc2ccc(Cl)cc2Cl)nc(N(C)C)n1	.	?	.	1%	?	10
COc1ccccc1C(CC(=O)Nc1nccs1)c1ccco1 (centres undefined)	-18%	-4%	-5%	50µM*	-21%	21
CC(C)N(Cc1ccccc1)C(=S)Nc1cccnc1	-9%	21%	-2%	-2%	-6%	-31
Cc1ccc(OCC(=O)N/N=C\c2cn(C)c3ccccc23)c([N+](=O)[O-])c1	.	?	.	5%	-14%	22
O=S(=O)(c1ccccc1)N1CCC[C@@]2(CCN(c3ccncc3)C2)C1	.	.	.	.	-13%	.
Cc1ccc(OC(=O)CSc2nnc(-c3cccs3)o2)c(C)c1	-12%	.	-8%	-4%	3%	6
CCCCSc1nc2c(=O)[nH][nH]c(=O)c2n1Cc1ccccc1	-6%	17%	-9%	-14%	5%	-21
CC(=O)N1CCC2(CCN(Cc3ccncc3)CC2)CC1	.	.	.	.	-5%	.
Cc1ccc(N(C)C)cc1	.	.	.	.	.	37
O=C(Nc1cccc2c1CCCC2)c1ccc(Cl)c([N+](=O)[O-])c1	3%	?	4%	3%	25µM*	-26
COc1ccc(Oc2nc(-c3ccncc3)nc3ccccc23)cc1	-14%	?	-7%	-2%	?	18
OC[C@@H]1CN(Cc2ccc(-c3ccccc3)cc2)C[C@H](n2cnc3c(NCc4ccncc4)ncnc32)O1	10µM*	.	?	.	-4%	-91*
Cc1ccc(CNC(=O)CCc2c(C)c3cc4c(C)coc4cc3oc2=O)cc1	-7%	.	-1%	-3%	-10%	20
CNC(=S)N(Cc1ccc(OC)cc1)Cc1cc2cccc(C)c2[nH]c1=O	-10%	-9%	-14%	-3%[57.1 µM]	?	-36
CCOC(=O)c1oc2nc(CC(C)C)c3c(c2c1N)CCCC3	?	2.8µM*	-25%	-19%	6%	14
